Assay results as given in PubChem BioAssay.
The source made the active and inactive calls. Unless noted, no rule for the calls is given here.

Assays:
[1] = anti-His antibody binders, primary screen, artefact control for SMM control protein annotation, biochemical, small-molecule microarray, 635 nm fluorescence (AID 1128); conditions: anti-His Alexa647 antibody binding, higher = more signal;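 also: score merges feature fluorescence with signal-to-noise for each printed compound spot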
[2] = tested on: Human papillomavirus type 1a E7 protein (residues 1-88); assay: HPV1a E7 small-molecule binders, primary screen, biochemical, small-molecule microarray, residues 1-88, 635 nm (AID 1129); conditions: small-molecule microarray binding, fluorescence 635 nm; higher = more signal
[3] = molecular target: Focal adhesion kinase 1 (Homo sapiens) (UniProt Q05397); assay: small-molecule microarray binders of FAK, primary screen, biochemical, 635/667 nm fluorescence, BSA, DTT (AID 1130); conditions: PTK2 binding, 635 nm fluorescence, higher = more signal;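 also: composite of spot emission at 667 nm and signal to noise over triplicate slides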
Chain of Focal adhesion kinase 1 (Homo sapiens) (Q05397 whole entry, looked up): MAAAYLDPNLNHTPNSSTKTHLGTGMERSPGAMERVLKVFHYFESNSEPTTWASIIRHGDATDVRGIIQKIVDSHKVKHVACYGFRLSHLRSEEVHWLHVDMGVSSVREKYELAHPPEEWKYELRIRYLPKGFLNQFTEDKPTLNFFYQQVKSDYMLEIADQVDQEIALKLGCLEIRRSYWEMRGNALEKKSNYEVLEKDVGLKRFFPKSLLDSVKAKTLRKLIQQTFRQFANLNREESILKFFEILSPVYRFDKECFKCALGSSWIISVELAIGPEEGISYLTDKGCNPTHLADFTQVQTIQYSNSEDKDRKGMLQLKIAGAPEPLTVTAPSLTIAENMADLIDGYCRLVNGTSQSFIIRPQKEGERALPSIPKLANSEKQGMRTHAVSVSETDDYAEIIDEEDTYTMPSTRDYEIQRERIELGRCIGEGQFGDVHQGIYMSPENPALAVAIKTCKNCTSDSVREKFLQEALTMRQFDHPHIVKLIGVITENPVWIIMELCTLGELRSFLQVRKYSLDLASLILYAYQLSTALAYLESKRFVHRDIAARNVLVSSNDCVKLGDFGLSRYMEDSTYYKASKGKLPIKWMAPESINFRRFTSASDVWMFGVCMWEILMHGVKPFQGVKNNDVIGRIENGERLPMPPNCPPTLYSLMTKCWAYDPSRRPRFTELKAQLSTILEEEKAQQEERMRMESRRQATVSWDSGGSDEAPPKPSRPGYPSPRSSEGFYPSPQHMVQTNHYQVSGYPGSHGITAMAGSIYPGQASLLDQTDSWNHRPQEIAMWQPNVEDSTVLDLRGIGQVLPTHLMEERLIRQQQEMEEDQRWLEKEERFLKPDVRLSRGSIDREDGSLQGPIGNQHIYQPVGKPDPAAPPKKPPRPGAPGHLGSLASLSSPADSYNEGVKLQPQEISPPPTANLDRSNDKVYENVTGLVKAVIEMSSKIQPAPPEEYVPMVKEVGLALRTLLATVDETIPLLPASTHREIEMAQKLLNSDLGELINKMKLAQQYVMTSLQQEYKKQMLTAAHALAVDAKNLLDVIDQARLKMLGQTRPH

[4] = tested on: Fibrinogen (Alexa647-labelled); assay: fibrinogen binders on compound microarrays, profiling panel, artefact control for SMM control-protein annotation, biochemical, small-molecule microarray, 635/667 nm fluorescence (AID 1131); conditions: fibrinogen-A647 binding fluorescence, higher = more signal;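 also: z-score merges 667 nm fluorescence with per-spot signal-to-noise over triplicate slides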
[5] = molecular target: Follistatin (Homo sapiens) (UniProt P19883); assay: follistatin binders on small-molecule microarrays, primary screen, biochemical, small-molecule microarray, 635/667 nm fluorescence (AID 1132); conditions: FST binding, 635 nm fluorescence, higher = more signal
Chain of Follistatin (Homo sapiens) (P19883 whole entry, looked up): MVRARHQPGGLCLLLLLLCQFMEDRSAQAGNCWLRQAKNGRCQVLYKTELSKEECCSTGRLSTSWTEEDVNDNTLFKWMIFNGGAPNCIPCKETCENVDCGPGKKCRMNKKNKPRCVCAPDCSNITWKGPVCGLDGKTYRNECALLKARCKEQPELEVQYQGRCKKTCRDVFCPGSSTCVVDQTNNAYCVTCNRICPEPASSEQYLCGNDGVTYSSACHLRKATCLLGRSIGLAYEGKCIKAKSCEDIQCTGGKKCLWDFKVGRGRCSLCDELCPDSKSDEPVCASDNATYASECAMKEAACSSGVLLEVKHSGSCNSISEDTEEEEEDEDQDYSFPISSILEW

[6] = molecular target: Fibroblast growth factor 2 (Homo sapiens) (UniProt P09038); assay: FGF2 binders on small-molecule microarrays, primary screen, biochemical, small-molecule microarray, 635/667 nm fluorescence (AID 1133); conditions: small-molecule microarray binding, FGF2, fluorescence 635/667; higher = more signal
Chain of Fibroblast growth factor 2 (Homo sapiens) (P09038 whole entry, looked up): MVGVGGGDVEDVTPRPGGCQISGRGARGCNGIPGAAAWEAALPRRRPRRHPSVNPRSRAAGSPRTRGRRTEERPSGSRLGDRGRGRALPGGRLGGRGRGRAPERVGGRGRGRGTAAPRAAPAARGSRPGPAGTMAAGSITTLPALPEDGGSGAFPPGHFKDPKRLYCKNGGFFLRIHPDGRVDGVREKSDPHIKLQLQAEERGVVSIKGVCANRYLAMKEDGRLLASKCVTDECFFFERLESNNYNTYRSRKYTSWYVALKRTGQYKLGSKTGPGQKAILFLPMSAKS

[7] = mitochondrial membrane potential change in A549 cells, profiling panel, cell-based, JC-1 fluorescence, basal, 24 h, 100 nL (AID 1138); conditions: higher = more signal;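 also: A549 lung adenocarcinoma cells under basal conditions with no added stimulus; test concentration not given here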
[8] = tested on: Lefty1; assay: Lefty1 binders on small-molecule microarrays, primary screen, biochemical, small-molecule microarray, 635/667 nm fluorescence (AID 1139); conditions: small-molecule microarray binding, fluorescence 635/667; higher = more signal
[9] = tested on: wheat germ agglutinin (Triticum aestivum), Alexa647-labelled; assay: wheat germ agglutinin binders on compound microarrays, profiling panel, artefact control for SMM control-protein annotation, biochemical, small-molecule microarray, 635/667 nm fluorescence (AID 1140); conditions: WGA-A647 binding, 635 nm fluorescence, higher = more signal;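 also: score merges 667 nm feature emission with signal to noise over triplicate slides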
[10] = molecular target: Luciferin 4-monooxygenase (Photinus pyralis) (UniProt P08659); assay: firefly luciferase enzyme inhibitors, primary screen, biochemical, luminescence, purified enzyme, 2006 set (AID 1141); conditions: SteadyGlo luminescence, 30 min, higher = more signal, called active from +8 up or from −8 down;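 also: cell-free assay with purified firefly luciferase at 100 ng per well in PBS; test concentration not given here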
Chain of Luciferin 4-monooxygenase (Photinus pyralis) (P08659 whole entry, looked up): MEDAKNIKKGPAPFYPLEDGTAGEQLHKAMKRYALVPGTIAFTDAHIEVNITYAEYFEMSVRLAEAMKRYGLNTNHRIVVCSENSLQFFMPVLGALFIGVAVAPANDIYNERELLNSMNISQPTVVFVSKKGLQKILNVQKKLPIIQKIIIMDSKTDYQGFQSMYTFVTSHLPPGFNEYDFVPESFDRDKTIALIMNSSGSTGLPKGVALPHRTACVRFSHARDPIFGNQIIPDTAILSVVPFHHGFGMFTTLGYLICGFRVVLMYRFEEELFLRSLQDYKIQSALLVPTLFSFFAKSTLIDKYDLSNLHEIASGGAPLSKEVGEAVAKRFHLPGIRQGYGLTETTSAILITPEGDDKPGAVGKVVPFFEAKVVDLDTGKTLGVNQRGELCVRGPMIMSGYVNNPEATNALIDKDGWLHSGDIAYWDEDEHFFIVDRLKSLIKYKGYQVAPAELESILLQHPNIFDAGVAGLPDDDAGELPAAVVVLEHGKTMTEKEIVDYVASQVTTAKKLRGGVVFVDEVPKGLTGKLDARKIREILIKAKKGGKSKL

[11] = tested on: Wnt5a (protein binding on small-molecule microarray); assay: Wnt5a binders on small-molecule microarray, primary screen, biophysical, 635/667 nm fluorescence (AID 1142); conditions: 635 nm fluorescence, higher = more signal;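 also: fluorescence read at 667 nm with signal to noise per printed feature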
[12] = cell viability in Huh7 cells, primary screen, cytotoxicity control for HCV replication inhibitor project, CellTiter-Glo luminescence, basal, 48 h (AID 1143); conditions: Huh7 HCV replicon, higher = more signal, called active from +8 up or from −8 down;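 also: Huh7 hepatoma cells carrying a hepatitis C replication reporter with no stimulus; test concentration not given here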
[13] = P. aeruginosa biofilm formation inhibitors, primary screen, PAO1 strain, BacTiter-Glo luminescence, LB-PBS (AID 1144); conditions: 12 h, higher = more signal
[14] = CREB reporter modulators without forskolin, primary screen, cell-based, PC12, CRE-LacZ reporter, unstimulated (AID 1145); conditions: no forskolin, luminescence, 4.5 h, higher = more signal, called active from +8 up or from −8 down
[15] = CREB reporter modulators under forskolin, primary screen, cell-based, PC12, CRE-LacZ reporter, forskolin-stimulated (AID 1146); conditions: luminescence, 4.5 h, higher = more signal, called active from +8 up or from −8 down;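 also: PC12 cells with 6xCRE LacZ reporter stimulated by forskolin 10 µM; beta-galactosidase reporter signal reflecting CREB driven transcription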
[16] = molecular target: Streptavidin (Streptomyces avidinii) (UniProt P22629); assay: streptavidin binders on small-molecule microarray, primary screen, artefact control for SMM compound annotation, biophysical, 635/667 nm fluorescence (AID 1147); conditions: streptavidin binding, higher = more signal;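 also: signal reflects streptavidin binding to arrayed compounds as a control protein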
Chain of Streptavidin (Streptomyces avidinii) (P22629 whole entry, looked up): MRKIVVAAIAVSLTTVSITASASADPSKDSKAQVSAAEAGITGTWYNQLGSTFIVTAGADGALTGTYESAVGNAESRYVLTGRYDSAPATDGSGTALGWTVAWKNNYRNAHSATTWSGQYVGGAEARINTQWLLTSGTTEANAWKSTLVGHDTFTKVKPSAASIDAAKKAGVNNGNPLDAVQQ

[17] = small-molecule binders of probe aInhba, primary screen, biochemical, small-molecule microarray, 635/667 nm fluorescence (AID 1148); conditions: higher = more signal;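 also: score merges 667nm spot fluorescence with signal-to-noise for antibody binding to printed compounds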
[18] = molecular target: Torsin-1A (Homo sapiens) (UniProt O14656); assay: torsin A binders from cell lysate, primary screen, small-molecule microarray, wild-type, 635/667 nm (AID 1149); conditions: COS7 hTOR1A-WT lysate, 635 nm fluorescence, higher = more signal
Chain of Torsin-1A (Homo sapiens) (O14656 whole entry, looked up): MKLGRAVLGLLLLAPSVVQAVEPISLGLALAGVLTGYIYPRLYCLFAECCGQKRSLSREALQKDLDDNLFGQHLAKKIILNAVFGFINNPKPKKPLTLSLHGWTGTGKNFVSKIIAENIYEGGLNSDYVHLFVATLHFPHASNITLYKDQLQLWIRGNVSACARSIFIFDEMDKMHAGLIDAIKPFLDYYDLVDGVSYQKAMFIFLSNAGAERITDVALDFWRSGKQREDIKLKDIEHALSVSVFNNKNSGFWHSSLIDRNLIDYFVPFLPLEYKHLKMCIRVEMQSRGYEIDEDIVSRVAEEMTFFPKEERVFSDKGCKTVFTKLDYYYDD

[19] = molecular target: Torsin-1A (Homo sapiens) (UniProt O14656); assay: small-molecule binders of mutant TOR1A in lysate, primary screen, cell lysate, small-molecule microarray, COS7 lysate, 635/667 nm fluorescence (AID 1150); conditions: COS7 hTOR1A mutant lysate, 635 nm fluorescence, higher = more signal;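 also: score pools 667 nm emission and signal to noise measuring lysate protein binding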
[20] = tested on: Sonic hedgehog protein (Shh); assay: small-molecule binders of Shh protein, primary screen, biochemical, small-molecule microarray, 635/667 nm fluorescence (AID 1151); conditions: small-molecule microarray binding, 635 nm fluorescence; higher = more signal;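 also: Shh protein binding to compounds spotted on small-molecule microarray slides; score combines spot fluorescence intensity with signal-to-noise across triplicate slides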

CCCCC(=C=CC[C@H](O)c1ccccc1OCCO)CCO
composite z-score [1]: 2.08
composite z-score [2]: 0.118
composite z-score [3]: 0.0679
composite z-score [4]: -0.472
composite z-score [5]: 0.689
composite z-score [6]: 0.749
z-score [7]: -0.378
composite z-score [8]: 0.342
composite z-score [9]: -0.298
z-score [10]: 0.207 (inactive)
composite z-score [11]: -0.0677
z-score [12]: -0.0854 (inactive)
z-score [13]: 0.235 (inactive)
z-score [14]: 4.29 (inactive)
z-score [15]: 1.37 (inactive)
composite z-score [16]: -0.356
composite z-score [17]: -0.0762
composite z-score [18]: -0.309
composite z-score [19]: 0.0868
composite z-score [20]: 0.704

CC[C@@H]1C=C(C(=O)O)[C@H](c2cccc(Cl)c2)N1S(=O)(=O)c1ccc(C)cc1
composite z-score [1]: 1.47
composite z-score [2]: 1.14
composite z-score [3]: 0.887
composite z-score [4]: -0.611
composite z-score [5]: -0.126
composite z-score [6]: -0.686
z-score [7]: 0.435
composite z-score [8]: -0.908
composite z-score [9]: 0.226
z-score [10]: 0.556 (inactive)
composite z-score [11]: -0.23
z-score [12]: -0.733 (inactive)
z-score [13]: 1.24 (inactive)
z-score [14]: -0.322 (inactive)
z-score [15]: -0.166 (inactive)
composite z-score [16]: 0.326
composite z-score [17]: -0.0018
composite z-score [18]: 1.65
composite z-score [19]: 0.314
composite z-score [20]: -0.726

C=CCNC(=O)[C@@H]1[C@H]2C(=O)O[C@H](c3ccccc3)[C@H](c3ccccc3)N2[C@H](c2ccc(OCCO)cc2)[C@@]12C(=O)Nc1ccc(C#CCNC(N)=O)cc12
composite z-score [1]: 0.156
composite z-score [2]: -0.0352
composite z-score [3]: 0.0378
composite z-score [4]: 0.75
composite z-score [5]: 0.593
composite z-score [6]: -0.187
z-score [7]: -0.844
composite z-score [8]: -0.0354
composite z-score [9]: 0.671
z-score [10]: -0.851 (inactive)
composite z-score [11]: 0.0977
z-score [12]: 0.414 (inactive)
z-score [13]: 0.0575 (inactive)
z-score [14]: 0.155 (inactive)
z-score [15]: 0.0297 (inactive)
composite z-score [16]: 0.987
composite z-score [17]: -0.0195
composite z-score [18]: 0.564
composite z-score [19]: 0.19
composite z-score [20]: 0

C#CCN(C(=O)OC(C)(C)C)[C@H](CO)c1ccccc1
composite z-score [1]: 0.137
composite z-score [2]: 0.266
composite z-score [3]: 0.0987
composite z-score [4]: -0.0218
composite z-score [5]: -0.0032
composite z-score [6]: 0.579
z-score [7]: -0.766
composite z-score [8]: 0.543
composite z-score [9]: -0.174
z-score [10]: 0.978 (inactive)
composite z-score [11]: -0.1
z-score [12]: -1.66 (inactive)
z-score [13]: -0.141 (inactive)
z-score [14]: 0.0329 (inactive)
z-score [15]: -0.653 (inactive)
composite z-score [16]: -0.314
composite z-score [17]: -0.128
composite z-score [18]: 0.435
composite z-score [19]: 0.411
composite z-score [20]: 0.0466

COC(=O)[C@H](Cc1ccccc1)N1CC(C)(OC)O[C@@H](Cc2ccccc2)[C@H]1/C=C/C1CC1 (stereo not given in full)
composite z-score [1]: 0.575
composite z-score [2]: 0.145
composite z-score [3]: 0.0639
composite z-score [4]: 0.47
composite z-score [5]: 0.0103
composite z-score [6]: 0.0959
z-score [7]: 0.385
composite z-score [8]: -0.14
composite z-score [9]: 0.808
z-score [10]: -0.138 (inactive)
composite z-score [11]: -0.0712
z-score [12]: -0.628 (inactive)
z-score [13]: 0.664 (inactive)
z-score [14]: 4.13 (inactive)
z-score [15]: 1.12 (inactive)
composite z-score [16]: 0.0404
composite z-score [17]: -0.0762
composite z-score [18]: 0.256
composite z-score [19]: 0.269
composite z-score [20]: 0.0034

CN1C(=O)C2CC=C(C3=CCO[C@@H]3[C@H]3CCCN3S(=O)(=O)c3ccccc3[N+](=O)[O-])CC2C1=O (stereo not given in full)
composite z-score [1]: -0.354
composite z-score [2]: -0.342
composite z-score [3]: -0.244
composite z-score [4]: 0.533
composite z-score [5]: 0.0289
composite z-score [6]: 0.159
z-score [7]: 0.0911
composite z-score [8]: -0.106
composite z-score [9]: -0.0718
z-score [10]: 0.294 (inactive)
composite z-score [11]: 0.0169
z-score [12]: 0.459 (inactive)
z-score [13]: 0.0769 (inactive)
z-score [14]: -0.505 (inactive)
z-score [15]: 1.14 (inactive)
composite z-score [16]: -0.102
composite z-score [17]: 0.0516
composite z-score [18]: -0.23
composite z-score [19]: -0.282
composite z-score [20]: -0.151

COC(=O)[C@@]1(Cc2ccc(F)cc2)[C@H]2c3cc(C(=O)N4CCCC4)n(C[C@H](O)CO)c3C[C@H]2CN1C(=O)c1ccccc1
composite z-score [1]: 1.09
composite z-score [2]: 1.09
composite z-score [3]: -0.0554
composite z-score [4]: 1.01
composite z-score [5]: -0.266
composite z-score [6]: -0.157
z-score [7]: 0.226
composite z-score [8]: -0.472
composite z-score [9]: 0.883
z-score [10]: 2.19 (inactive)
composite z-score [11]: 0.943
z-score [12]: 0.0849 (inactive)
z-score [13]: 0.339 (inactive)
z-score [14]: 0.0075 (inactive)
z-score [15]: -0.101 (inactive)
composite z-score [16]: 1.12
composite z-score [17]: 0.674
composite z-score [18]: 0.0277
composite z-score [19]: 0.332
composite z-score [20]: -0.545

COC(=O)C(CC#Cc1ccc2c(c1)[C@]1(C(=O)N2)[C@H](C(=O)N2CCCCCCC2)[C@H]2C(=O)O[C@H](c3ccccc3)[C@H](c3ccccc3)N2[C@@H]1c1ccc(OCCO)cc1)C(=O)OC
composite z-score [1]: 3.39
composite z-score [2]: 1.32
composite z-score [3]: 4.91
composite z-score [4]: 0.943
composite z-score [5]: 1.49
composite z-score [6]: 1.6
z-score [7]: -0.949
composite z-score [8]: 1.79
composite z-score [9]: 1.77
z-score [10]: 0.035 (inactive)
composite z-score [11]: 2.02
z-score [12]: -0.873 (inactive)
z-score [13]: 1.02 (inactive)
z-score [14]: -0.581 (inactive)
z-score [15]: -0.546 (inactive)
composite z-score [16]: 4.12
composite z-score [17]: 1.97
composite z-score [18]: 3.57
composite z-score [19]: 3.65
composite z-score [20]: 2.05

CCOC(=O)C1=C[C@@H](C(C)(C)C)N(S(=O)(=O)c2ccc(C)cc2)[C@H]1c1ccc(OC)cc1
composite z-score [1]: 0.772
composite z-score [2]: 1.22
composite z-score [3]: 1.62
composite z-score [4]: 1.02
composite z-score [5]: 0.688
composite z-score [6]: 0.387
z-score [7]: 2.61
composite z-score [8]: 0.554
composite z-score [9]: 0.782
z-score [10]: 1.95 (inactive)
composite z-score [11]: 0.474
z-score [12]: -4.94 (inactive)
z-score [13]: -0.0448 (inactive)
z-score [14]: 0.238 (inactive)
z-score [15]: 0.334 (inactive)
composite z-score [16]: 1.36
composite z-score [17]: 0.0541
composite z-score [18]: 0.795
composite z-score [19]: -0.198
composite z-score [20]: 0.523
